Results as given in ChEMBL document CHEMBL1201862, “PubChem BioAssay data set” (2004).
The whole screen tested about 44,000 sequences, of which about 5,100 (12%) were called active. No stated cut-off is given here; in the data, active = GI50 up to about 1.1 µM and inactive = higher. The sample as a whole holds a higher share of actives than the screen did. Results with a measured potency or affinity are listed apart.

Test system: MCF7

Substance	GI50
[Bis(aminomethyl)tetramethylenesilane]tetrachloropaltinum(IV), CHEMBL2146189	1.64 µM
[Bis(aminomethyl)dimethylsilane]tetrachloroplatinum(IV), CHEMBL2146190	2.97 µM
SENNOSIDES, CHEMBL2108559	0.183 µM
[Bis(aminomethyl)pentamethylenesilane]tetrachloropaltinum(IV), CHEMBL2146204	0.29 µM
[Bis(aminomethyl)tetramethylenesilane]dichloropaltinum(II), CHEMBL2146205	2.22 µM
[Bis(aminomethyl)pentamethylenesilane]dichloropaltinum(II), CHEMBL2146202	0.249 µM
CISPLATIN, CHEMBL11359	3.01 µM
